# Test results taken from PubChem BioAssay (NCATS).
# Several values for one entry are separate records, joined by “and”; a condition that tells them apart may be missing. Equal values may be shown once. Values without a mark were called inactive. Results filed as inconclusive are left out. Entries that show only a call come without a potency. More than one record can exist for a structure, and the calls need not agree. Activity calls are given as the source filed them. Unless noted, calls come from the whole dose curve; as a rule, active = well fitted curve in the direction sought with a large enough effect; inconclusive = small, poorly fitted or top-dose-only effect, or another doubt; inactive = no such curve, though single readings can be large; an effect the other way counts as inactive or inconclusive.
# Assays:
# [1] = qHTS assay for small molecule antagonists of the retinoid-related orphan receptor gamma (ROR-gamma) signaling pathway - cell viability counter screen (AID 720652; active = well fitted curve in the direction sought with a large enough effect in the repeat runs; an effect the other way counts as inactive or inconclusive;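 note: compound exposure lasted 16 hr before ATP read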; note: potency is the fitted concentration of half-maximal effect)
# In short: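 Luminescence from CellTiter-Glo after 30 min at room temperature reported cellular ATP as the cytotoxicity measure. Cells were the CHO reporter line with doxycycline-induced ROR-gamma expression, exposed to compound for 16 hr at 37 C.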
# [2] = qHTS assay for small molecule agonists of the antioxidant response element (ARE) signaling pathway measured by Nrf2-dependant transcriptional activity - cell viability counter screen (AID 720653; active = well fitted curve in the direction sought with a large enough effect in the repeat runs; an effect the other way counts as inactive or inconclusive; note: potency is the fitted concentration of half-maximal effect); details: ARE-bla HepG2 viability, CellTiter-Glo ATP luminescence, 16 h; max response: active compounds read low
# In short: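 ARE-bla HepG2 cells (2,000/well) rested 5 hrs at 37C/5% CO2, then exposed to compounds in DMSO for 16 hrs. Viability was read in the same wells as intracellular ATP by luminescence, 30 min at room temperature after reagent addition.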
# [3] = qHTS Assay for Identifying Gametocytocidal Compounds (AID 743244); note: potency is the fitted concentration of half-maximal effect;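 for max response: actives lower the fluorescent signal which means gametocytes are killed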; details: P. falciparum 3D7 stage III-V gametocytes, alamarBlue, 72 h; max response: active compounds read low
# In short: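 Late gametocytes (III–V), P. falciparum 3D7; 72 h drug, then 24 h alamarBlue; resazurin reduction read by fluorescence.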
# [4] = qHTS assay for cell viability of HEK293 cells (AID 743288); details: ATP luminescence (CellTiter-Glo), 18 h; max response: active compounds read low; note: nearly all actives have a fitted effect of over 50% in size; note: potency is the fitted concentration of half-maximal effect
# In short: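 Parental HEK293 cells, 2,000 per well, preincubated at least 5 h at 37 C, then exposed to compounds in DMSO for 18 h at 37 C. Viability by CellTiter-Glo ATP luminescence after 30 min at room temperature.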
# [5] = qHTS assay for cell viability of the p53RE-bla HCT-116 cell line (AID 743292); note: nearly all actives have a fitted effect of over 55% in size; note: potency is the fitted concentration of half-maximal effect
# In short: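 Viability of compound-treated p53RE-bla HCT-116 cells is taken from ATP-dependent luciferase luminescence. Treatment lasts 16 h at 37 C after a 5 h settling period; detection follows 30 min at room temperature.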
# [6] = target: T1, Hexokinase-4 (Homo sapiens) + Glucokinase regulatory protein (Homo sapiens) (UniProt P35557+Q14397); experiment: qHTS assay for inhibitors of recombinant human GCK-GKRP interaction: Diaphorase-coupled assay (AID 743205)
# T1 sequence (P35557 whole entry, looked up): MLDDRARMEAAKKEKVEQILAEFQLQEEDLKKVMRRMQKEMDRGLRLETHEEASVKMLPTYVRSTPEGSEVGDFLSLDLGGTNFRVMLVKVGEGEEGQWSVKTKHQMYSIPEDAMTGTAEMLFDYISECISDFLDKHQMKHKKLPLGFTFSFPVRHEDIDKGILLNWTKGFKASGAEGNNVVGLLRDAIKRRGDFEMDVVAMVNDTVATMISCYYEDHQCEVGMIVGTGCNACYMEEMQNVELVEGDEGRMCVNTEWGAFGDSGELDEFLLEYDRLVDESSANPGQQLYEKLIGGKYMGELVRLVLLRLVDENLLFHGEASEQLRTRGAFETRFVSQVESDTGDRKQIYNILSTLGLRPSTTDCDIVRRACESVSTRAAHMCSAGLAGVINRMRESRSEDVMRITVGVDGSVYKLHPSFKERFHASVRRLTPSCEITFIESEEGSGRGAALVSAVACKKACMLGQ
# T1 sequence (Q14397 whole entry, looked up): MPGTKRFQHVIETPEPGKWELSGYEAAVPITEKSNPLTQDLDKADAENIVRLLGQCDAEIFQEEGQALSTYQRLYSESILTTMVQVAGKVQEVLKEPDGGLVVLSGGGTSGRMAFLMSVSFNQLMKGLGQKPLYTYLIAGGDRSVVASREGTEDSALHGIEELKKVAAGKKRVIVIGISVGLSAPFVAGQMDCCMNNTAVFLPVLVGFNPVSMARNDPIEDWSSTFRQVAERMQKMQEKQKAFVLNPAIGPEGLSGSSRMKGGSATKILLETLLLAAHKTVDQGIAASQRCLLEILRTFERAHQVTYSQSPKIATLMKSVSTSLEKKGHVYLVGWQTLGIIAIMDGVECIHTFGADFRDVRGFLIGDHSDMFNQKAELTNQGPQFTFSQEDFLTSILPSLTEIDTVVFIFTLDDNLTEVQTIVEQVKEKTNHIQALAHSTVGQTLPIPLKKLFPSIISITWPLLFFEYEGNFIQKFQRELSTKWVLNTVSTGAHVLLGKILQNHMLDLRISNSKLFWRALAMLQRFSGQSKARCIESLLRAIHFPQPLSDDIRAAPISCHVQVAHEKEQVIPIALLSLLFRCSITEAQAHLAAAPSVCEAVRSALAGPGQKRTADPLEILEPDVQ
# In short: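 Compounds pre-incubated 20 min with substrate, then 10 nM GST-GCK with 10 nM FLAG-GKRP added. GCK activity coupled via G6PDH and diaphorase to resorufin (5 mM glucose, 0.4 mM ATP, 0.15 mM NADP+, pH 7.6), read kinetically over 30 minutes at Ex 525/Em 590 nm.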
# [7] = target: T1, Hexokinase-4 (Homo sapiens) + Glucokinase regulatory protein (Homo sapiens); experiment: qHTS assay for inhibitors of recombinant human GCK-GKRP interaction: ADP-Glo assay (AID 743206)
# In short: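 GST-GCK and FLAG-GKRP (15 nM each in the dispensed mix, with 2 uM S6P) react with 0.4 mM ATP and 5 mM glucose (final) in Hepes pH 7.6 for 60 min at room temperature. ADP is measured by ADP-Glo luminescence.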
# [8] = target: T1, Hexokinase-4 (Homo sapiens) + Glucokinase regulatory protein (Homo sapiens); experiment: qHTS assay for inhibitors of recombinant human GCK-GKRP interaction: HTRF assay (AID 743207)
# In short: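 HTRF binding of 5 nM GST-GCK and 5 nM FLAG-GKRP with 2 uM S6P in pH 7.1 Hepes buffer (MgCl2, KCl, DTT, Tween 20, BSA). Anti-FLAG XL665 and anti-GST donor added, 60 min at room temperature; 665/615 nm read, normalized to with- and without-GCK controls.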
structure (smiles),measurement,setting,value
O=C1CCO1,Potency,[1],inactive
same,max response,[2],5.4%
same,max response,[3],11.4%
same,max response,[4],5.83%
same,Potency,[5],inactive
CCOC(=O)c1ccccc1C(=O)OCC,Potency,[1],inactive
same,max response,[2],8.89% and -10.7% and -8.42%
same,max response,[3],6.33%
same,max response,[4],-2.28% and 4.29% and 3.24%
same,Potency,[5],inactive
C#CCN1CC(=O)N(COC(=O)C2C(C=C(C)C)C2(C)C)C1=O (configuration not stated),max response,[2],2.56%
same,max response,[3],21.2%
same,max response,[4],-15.4%
same,Potency,[5],inactive
O=[N+]([O-])c1ccccc1,Potency,[1],inactive
same,max response,[2],-3.95% and -3.49%
same,max response,[3],18.1%
same,max response,[4],-0.844% and 8.43%
same,Potency,[5],inactive
O=C/C=C/c1ccccc1,Potency,[1],inactive
same,max response,[2],12.8% and -6.35%
same,max response,[3],4.39%
same,max response,[4],-23.6%
same,Potency,[5],inactive
CCCCCl,Potency,[1],inactive
same,max response,[2],-3.38%
same,max response,[4],-0.598%
same,Potency,[5],inactive
O=C1C2CC=CCC2C(=O)N1SC(Cl)(Cl)Cl (configuration not stated),Potency,[1],29.8 µM (active)
same,Potency,[2],28.2 µM (active)
same,max response,[2],-23.3%
same,max response,[3],-3.19%
same,Potency,[4],10 µM (active)
same,Potency,[5],inactive
[O]=[Cr](=[O])([OH])[O][Cr](=[O])(=[O])[OH],Potency,[1],11.9 µM (active)
same,max response,[2],-23.9%
same,max response,[3],21.1% and 18.4%
same,Potency,[4],39.8 µM (active) and 15.8 µM (active)
same,Potency,[5],31.6 µM (active) and 25.1 µM (active) and 22.4 µM (active)
ClC(Cl)(Cl)Cl,Potency,[1],inactive
same,max response,[2],14.9% and -6.99%
same,max response,[4],-6.99% and 5.96%
same,Potency,[5],inactive
[Cl-].[Cl-].[Hg+2],Potency,[1],1.68 µM (active)
same,max response,[2],-13.5%
same,Potency,[4],44.7 µM (active)
same,Potency,[5],inactive
[O]=[Cd],Potency,[1],inactive
same,max response,[2],-0.962%
same,max response,[3],2.29%
same,max response,[4],3.33%
same,Potency,[5],inactive
CC(C)(C)c1cc(O)ccc1O,Potency,[1],inactive
same,max response,[2],21.5% and -0.658% and -3.53%
same,Potency,[3],31.6 µM (active) and 3.55 µM (active)
same,max response,[4],-11% and 8.59% and 5.79%
same,Potency,[5],inactive
C[C@H]1CCC[C@H](O)CCCCCc2cc(O)cc(O)c2C(=O)O1,Potency,[1],inactive
same,max response,[2],-13.4%
same,max response,[3],5.29%
same,max response,[4],-4.88%
same,Potency,[5],inactive
CCCSP(=O)(OCC)SCCC,max response,[2],-15.9%
same,max response,[3],-10.7%
same,max response,[4],-0.31%
same,Potency,[5],inactive
O=Cc1ccco1,Potency,[1],inactive
same,max response,[2],-4.31%
same,max response,[3],5.14%
same,max response,[4],6.18%
same,Potency,[5],inactive
NNC(N)=O,Potency,[1],inactive
same,max response,[2],4.7%
same,Potency,[6],inactive
same,outcome,[7],inactive
same,outcome,[8],inactive
same,max response,[3],14.6%
same,max response,[4],-7.58%
same,Potency,[5],inactive
ClCC1CO1 (configuration not stated),Potency,[1],inactive
same,max response,[2],-2.98%
same,max response,[3],11.4%
same,max response,[4],3.04%
same,Potency,[5],inactive
C=CCN1C[C@@H](C)N([C@H](c2ccc(C(=O)N(CC)CC)cc2)c2cccc(OC)c2)C[C@@H]1C,Potency,[6],inactive
same,outcome,[7],inactive
same,outcome,[8],inactive
Clc1cc(I)cc(Cl)c1NC1=NCCN1,Potency,[6],inactive
same,outcome,[7],inactive
same,outcome,[8],inactive
same,max response,[3],44.8%
CCCCCCCCOC(=O)c1ccccc1C(=O)OCCCCCCCC,max response,[2],-5.46% and -4.31%
same,max response,[4],-2.74% and -18%
same,Potency,[5],inactive
c1ccc2c(N3CCNCC3)cccc2c1,Potency,[6],inactive
same,outcome,[7],inactive
same,outcome,[8],inactive
CC(C)(C)c1cc(C=C(C#N)C#N)cc(C(C)(C)C)c1O,Potency,[6],inactive
same,outcome,[7],inactive
same,outcome,[8],inactive
OCc1cnc[nH]1,Potency,[6],inactive
same,outcome,[7],inactive
same,outcome,[8],inactive
CC(C)Nc1ccc(Nc2ccccc2)cc1,max response,[2],-21.1%
same,Potency,[5],inactive
O=[N+]([O-])/C=C/c1ccc2c(c1)OCO2,Potency,[6],inactive
same,outcome,[7],inactive
same,outcome,[8],inactive
NC(N)=NOCC[C@H](N)C(=O)O,Potency,[6],inactive
same,outcome,[7],inactive
same,outcome,[8],inactive
NC(=O)CI,Potency,[6],inactive
same,outcome,[7],inactive
same,outcome,[8],inactive
same,max response,[3],8.04%
Cc1o[nH]c(=O)c1CC(N)C(=O)O (configuration not stated),Potency,[6],inactive
same,outcome,[7],inactive
same,outcome,[8],inactive
O=[N+]([O-])c1ccc2nc(N3CCNCC3)ccc2c1,Potency,[6],inactive
same,outcome,[7],inactive
same,outcome,[8],inactive
Cc1c2ccncc2c(C)c2c1[nH]c1ccccc12,Potency,[6],inactive
same,outcome,[7],inactive
same,outcome,[8],inactive
N[C@@H](Cn1ccc(=O)[nH]c1=O)C(=O)O,Potency,[6],inactive
same,outcome,[7],inactive
same,outcome,[8],inactive
